# A selection: hits, their analogues and other compounds. The true share with any hit is near 1%.
# L3MBTL1 block: qHTS Assay for the Inhibitors of L3MBTL1; Lethal(3)malignant brain tumor-like protein 1 (Homo sapiens), Q9Y468; AlphaScreen L3MBTL1–H3K9me1 peptide binding; Potency, µM (highest dose often 57.1 µM), without a hit: at the top dose activity, negative = inhibition, actives largely listed as inhibitors; 230,000 tested, 0.66% active; further: on the % scale 0 is the no-effect control and ±100 the full control effect; nearly all actives have a fitted effect of over 60% in size
# Target sequence (Q9Y468 whole entry, looked up): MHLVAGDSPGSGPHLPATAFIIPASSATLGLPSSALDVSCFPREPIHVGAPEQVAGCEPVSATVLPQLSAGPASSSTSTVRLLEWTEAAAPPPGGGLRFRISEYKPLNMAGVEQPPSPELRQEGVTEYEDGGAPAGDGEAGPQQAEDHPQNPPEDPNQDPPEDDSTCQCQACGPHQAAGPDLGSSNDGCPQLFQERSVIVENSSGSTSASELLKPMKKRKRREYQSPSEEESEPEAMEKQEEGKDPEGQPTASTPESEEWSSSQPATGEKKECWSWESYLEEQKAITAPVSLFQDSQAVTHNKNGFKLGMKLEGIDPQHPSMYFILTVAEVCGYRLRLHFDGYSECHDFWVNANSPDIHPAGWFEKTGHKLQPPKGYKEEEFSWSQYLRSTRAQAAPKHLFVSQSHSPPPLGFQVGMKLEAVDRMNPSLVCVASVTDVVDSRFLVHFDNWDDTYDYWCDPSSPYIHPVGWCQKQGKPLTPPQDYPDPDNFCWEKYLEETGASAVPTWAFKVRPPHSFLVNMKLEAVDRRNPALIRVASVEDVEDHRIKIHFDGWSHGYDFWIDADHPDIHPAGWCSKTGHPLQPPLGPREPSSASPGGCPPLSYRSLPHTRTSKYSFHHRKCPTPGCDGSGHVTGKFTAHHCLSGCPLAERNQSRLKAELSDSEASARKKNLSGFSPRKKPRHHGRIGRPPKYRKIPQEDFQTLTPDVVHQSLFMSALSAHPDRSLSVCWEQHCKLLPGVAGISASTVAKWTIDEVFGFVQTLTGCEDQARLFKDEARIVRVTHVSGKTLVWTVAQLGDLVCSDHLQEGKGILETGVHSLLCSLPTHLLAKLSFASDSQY
#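 First, the protein-peptide complex forms for 30 min at room temperature (L3MBTL1 50 nM, biotinylated H3K9me1 peptide 75 nM). Next, compounds are pin-transferred and incubated 30 min. Finally, AlphaScreen beads are added and read after 30 min.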
# WRN helicase inh: qHTS for Inhibitors of WRN Helicase; WRN helicase unwinding, fluorescent forked duplex, kinetic; Potency, µM (doses to about 114 µM), without a hit: top-dose activity change, negative = inhibition, most hits filed as inhibitors; 360,000 tested, 0.46% active; AID 651768, 2012; further: on the % scale 0 is the no-effect control and ±100 the full control effect; nearly all actives have a fitted effect of over 55% in size
#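 Primary qHTS, 1536-well format. 20 nM WRN + compound, 15 min RT; start with 100 nM forked fluorophore/quencher duplex, 2 mM ATP (final); kinetic read ex 525/em 598 nm.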
# APEX1 inh: qHTS Assay for Inhibitors of the Human Apurinic/apyrimidinic Endonuclease 1 (APE1) | DNA repair nuclease/redox regulator APEX1 (Homo sapiens), P27695 | recombinant APE1, TAMRA/BHQ-2 abasic DNA cleavage fluorescence | Potency, µM (titrated, usually from 65.8 µM), for inactives: top-dose activity change, negative = inhibition, actives largely listed as inhibitors | 350,000 tested, 0.35% active;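 further: plate controls were vehicle for no effect and reference inhibitor for full effect; nearly all actives have a fitted effect of over 55% in size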
#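 Kinetic fluorescence read (525 ex/598 em nm, three reads 60 s apart) of AP-site incision; signal = third minus first read. Enzyme 0.75 nM, dual-labelled THF duplex 50 nM, compound preincubation 15 min RT.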
# RECQ1 inh: qHTS Assay for Inhibitors of RecQ-Like Dna Helicase 1 (RECQ1) | AID 2549, 2010 | ATP-dependent DNA helicase Q1 (Homo sapiens), P46063 | 240,000 tested, 0.54% active | RECQ1 DNA unwinding, red fluorescence kinetic read | Potency, µM (doses to about 57.3 µM), without a hit: at the highest dose activity, negative = inhibition, hits mostly inhibitors;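 further: plate controls were vehicle for no effect and no enzyme for full effect; nearly all actives have a fitted effect of over 30% in size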
#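 RECQ1T1 50 nM; forked duplex (20 bp + 30-nt ss tails) 200 nM, ATP 2 mM final; pH 8.0, 2 mM MgCl2, 2.5 ug/ml poly(dI-dC); 15 min compound preincubation; discontinuous kinetic read over 2 h at RT.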
# BLM helicase inh: qHTS Assay for Inhibitors of Bloom's syndrome helicase (BLM); RecQ-like DNA helicase BLM (Homo sapiens), P54132; recombinant BLM DNA unwinding, fluorescence dequenching; Potency, µM (top dose mostly 56.1 µM), for inactives: top-dose activity change, negative = inhibition, hits mostly inhibitors; 350,000 tested, 0.2% active; AID 2528, 2010;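 further: plate controls were vehicle for no effect and no enzyme for full effect; nearly all actives have a fitted effect of over 35% in size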
# FEN1 inh-1: qHTS Assay for the Inhibitors of Human Flap endonuclease 1 (FEN1); Potency, µM (doses to about 114 µM), for inactives: at the highest dose activity change, negative = inhibition, usual class: inhibitors; Recombinant FEN1 flap cleavage, fluorescence, 15 min; P39748; 390,000 tested, 0.35% active; further: on the % scale 0 is the no-effect control and ±100 the full control effect; nearly all actives have a fitted effect of over 65% in size
#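 FEN1 at 10 nM, compound pretreatment for 15 min (room temperature), 50 nM final substrate to initiate; endpoint reads at 0 and 15 min; DMSO-only plates used as vehicle background.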
# FEN1 inh-2: qHTS Assay for the Inhibitors of FEN1: Confirmatory Assay for Cherry-picked Compounds; AID 720498, 2013; Potency, µM, most hits filed as inhibitors; FEN1 flap cleavage, TAMRA/BHQ2 fluorogenic DNA substrate; 880 tested, 79% active; shares compounds with FEN1 inh-1; further: nearly all actives have a fitted effect of over 60% in size
# * marks the source's active call; other numbers are inactive results; i = inactive; ? = inconclusive; / = no result shown; [ ] = remark or other dose. The call rests on the fitted dose curve; in most records, active means well fitted curve in the direction sought with a large enough effect; inconclusive means small, poorly fitted or top-dose-only effect, or another doubt; inactive means no such curve, though single readings can be large; an effect the other way counts as inactive or inconclusive. Potency means the concentration at half of the fitted maximal effect.
SMILES,L3MBTL1 block,WRN helicase inh,APEX1 inh,RECQ1 inh,BLM helicase inh,FEN1 inh-1,FEN1 inh-2
CCCN1CNc2c(c(=O)[nH]c(=S)n2Cc2ccc(OC)c(OC)c2)C1,/,/,/,/,/,-8%,/
COc1ccc(NC(=O)C2(C)Cc3c(-c4ccc5c(c4)OCO5)ccnc3O2)cn1 (stereo not given),/,-4%,/,/,/,/,/
COc1ccc(OCc2nn3c(-c4ccco4)nnc3s2)cc1,-14%,-10%,-12%,-5%,-6%,-8%,/
CC(C)(C)n1ncc2c(=O)n(Cc3cc(F)ccc3Cl)cnc21,/,/,12%,/,/,-20%,/
O=C(CSc1nc2ccccc2[nH]1)N1CCCCC1,/,2%,-3%,-10%,-1%,12%,/
NC(=O)c1cccc(-c2noc(-c3ccccc3C(F)(F)F)n2)c1,/,/,2%,/,/,/,/
O=C(O)c1cc(O)c2c(c1)[C@@H]([C@H]1c3cc(C(=O)O)cc(O)c3C(=O)c3c(O[C@@H]4O[C@H](CO)[C@@H](O)[C@H](O)[C@H]4O)cccc31)c1cccc(OC3O[C@H](CO)[C@@H](O)[C@H](O)[C@H]3O)c1C2=O (stereo not given in full),0.16µM*,1.1µM*,0.084µM*,/,/,?,30*
CC[n+]1ccc(/C=C/c2ccc(N(C)C)cc2)c2ccccc21,25µM*,45µM*,10%,35µM*,-28%,40µM*,48*
CCOc1ccc(NC(=O)c2ccc(N)cc2)cc1,18%,2%,-3%,0%,3%,9%,/
CC1Sc2ccc(S(=O)(=O)N3CCC(C(=O)Nc4ccc(Cl)cc4)CC3)cc2NC1=O (stereo not given),/,79µM*,-5%,/,-6%,?,48*
CC[N+](CC)(CC)CCCCOc1ccc2c(c1)C(=O)c1cc(OCCCC[N+](CC)(CC)CC)ccc1-2,1%,50µM*,?,-7%,?,13µM*,21*
O=c1c(=O)n(O)c2ccccc2n1O,5%,3%,-2%,i,-7%,0.79µM*,1.3*
Cc1ccc(-c2nn3c(C)nnc3s2)cc1NC(=O)c1ccc(Br)o1,-5%,-1%,-2%,-12%,-3%,1%,/
CSc1nc2[nH]c(=O)n(O)c(=O)c2n1Cc1ccccc1,/,6%[11.6 µM],/,/,/,-105%,0.021*
O=C(O)c1ccc2c(c1)C1C=CCC1C(c1ccncc1)N2 (stereo not given),/,5%,?,i,-3%,13%,/
COc1ccc(-c2c(-c3ccccc3)c(C(=O)C(=O)NCCCN(C)C)n3ccc4cc(OC)c(OC)cc4c23)cc1OC,/,-10%,-37%,/,36%,40µM*,34*
O=C(NC1CC(=O)N(c2cccc(F)c2)C1)C1CCCC1 (stereo not given),/,/,/,/,0%,4%,/
CC(C)(C)/C(O)=C/c1nc2ccccc2oc1=O,15%,3%[11.6 µM],19%,i,-6%,20µM*,30*
COC(=O)C1CCN(C2CN(Cc3ccc(F)cc3)S(=O)(=O)C2)CC1 (stereo not given),/,5%,/,/,/,/,/
CCN(CC)CCOC(=O)c1ccc(NC(=O)CCCN2C(=O)/C(=C\c3cccs3)SC2=S)cc1,/,-3%[11.6 µM],-44%,/,-1%,?,?
Cc1cc(C)nc(NC(=O)CSc2nn(-c3ccccc3)c(=S)s2)n1,-9%,?,-5%,-2%,-25%,?,?
CC(C)OC(=O)c1cccc(C(=O)Oc2ccccc2)n1,9%,-1%,-3%,-14%,-1%,-5%,/
COc1c(O)cc2c(c1O)C1OC(CO)C(O)C(O)C1OC2=O (stereo not given),11%,1%,0%,/,/,-4%,/
CCOc1ccc(/C=C(\C(=O)O)c2ccc(S(=O)(=O)N3CCCCC3)s2)cc1OC,-5%,-19%,17%,/,/,-1%,/
O=c1cc(/N=C/c2coc3cc(Br)ccc3c2=O)[nH]c(=S)[nH]1,1%,-29%,-1%,-3%,1%,-5%,/
SMILES,L3MBTL1 block,WRN helicase inh,APEX1 inh,RECQ1 inh,BLM helicase inh,FEN1 inh-1,FEN1 inh-2
COc1ccc(NC(=O)C2Cc3c(-c4ccc5c(c4)OCO5)ccnc3O2)cc1OC (stereo not given),/,-2%,/,/,/,/,/
Cc1ccc(-c2c(C(=O)N3CCN(c4ccc(F)cc4)CC3)oc(=O)c3ccccc23)cc1,/,/,/,/,0%,5%,/
CC1OC(Oc2c(-c3cc(O)c(O)c(O)c3)oc3cc(O)cc(O)c3c2=O)C(O)C(O)C1O (stereo not given),?,-3%[11.6 µM],7%,1%,-8%,2.2µM*,2.7*
C=CCN1C(=O)C(=Cc2ccc3c(c2)CCC3)SC1=S,/,1%,/,/,/,/,/
CCn1cc(C(=O)OCC(=O)Nc2cccc(C(C)=O)c2)c(=O)c2ccc(C)nc21,/,/,/,/,-10%,-4%,/
O=C(CCN1C(=O)/C(=C\c2cccs2)SC1=S)Nc1ccc(C(=O)O)cc1,/,1%[11.6 µM],18%,/,0%,?,67*
O=[N+]([O-])c1ccccc1/C=N\Nc1nccs1,-11%,2%,19%,/,0%,2%,/
COc1ccc2c(c1)c(/C=C/c1cc[n+](C)cc1)cn2C,/,-36%,-13%,/,57%,?,43*
Cc1cc(C)n(Cc2ccc(C(=O)N/N=C/c3ccc(-c4ccc([N+](=O)[O-])cc4)o3)o2)n1,/,32µM*,2.7µM*,/,16µM*,56µM*,76*
Cc1ccc(C(=O)Nc2nnc(CC(=O)N/N=C/c3ccc(O)c(O)c3)s2)cc1,/,20µM*,1.9µM*,/,13µM*,11µM*,38*
Cc1cc(C)n2nc(C(=O)N/N=C/c3c4ccccc4cc4ccccc34)nc2n1,3%,?,-3%,-13%,?,45µM*,?
CCOc1ccc(Br)cc1C1=NN(C(C)=O)C(c2ccc([N+](=O)[O-])s2)O1 (stereo not given),/,6%[11.6 µM],25%,/,-11%,?,6.7*
